From PubChem BioAssay
Rows were chosen to be rich in hits. Some 2.6% of all compounds tested hit in one or more screens of this group.
TWEAK Fn14 block = inhibitors of TWEAK-Fn14 signaling, primary screen, luciferase reporter cells, uHTS | AID 1159606, 2016 | 360,000 compounds, 2% hits | inhibition, % at 10 µM | TWEAK-stimulated Fn14 reporter cells, luciferase luminescence, 8 h; in the data active = inhibition above about 50%
EBV LMP1 NFkB = EBV LMP1-driven NF-kappaB luciferase reporter inhibitors, primary screen, cell-based, luminescence, single point | inhibition, % at 12.5 µM | 350,000 compounds, 0.69% hits | LMP1-induced NF-kappaB luciferase reporter cells | AID 504558, 2011; in the data active = inhibition above about 41%; inconclusive = no clear call, values can overlap the other calls;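 note: 0% = neutral control wells and 100% = reference inhibitor control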
LGR2 antag = inhibitors of bursicon-induced LGR2 CRE-luciferase signal, primary screen, cell-based, HEK293, CRE-luciferase reporter, bursicon stimulation; bursicon-stimulated, 4 h; AID 720647, 2013; 380,000 compounds, 0.35% hits; Drosophila bursicon receptor LGR2 (rickets); inhibition, % at 9.99 µM;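 active = drop in luminescence signal, shown as inhibition above about 50% in the replicate tests, limit read from the data, passing the limit was not always enough; inconclusive = probably only some replicates passing the limit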;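 note: agonist challenge used bursicon conditioned medium at about half maximal strength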
HSP90 refold inh = HSP90 inhibitors, primary screen, cell lysate, luminescence; 290,000 compounds, 0.91% hits; Heat shock protein HSP 90 (rabbit reticulocyte lysate; luciferase refolding); inhibition, % at 5.6 µM; Rabbit reticulocyte lysate, luciferase refolding luminescence, 3 h;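 active = inhibition above the screen-wide mean plus 3 SD, computed separately per campaign, cut at about 16% in these data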;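 note: 0% = DMSO wells and 100% = 60 µM geldanamycin wells; inhibitors lower the luminescence because luciferase stays unfolded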
aDG glyco act = activators of alpha-DG glycosylation, primary screen, uHTS, Pro5-aDG cells, AlphaScreen | alpha-DG glycosylation AlphaScreen (IIH6); 0% Pro5, 100% B10-LARGE cell signal | 360,000 compounds, 0.22% hits | AID 624168, 2012 | activation, % at 10 µM;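 active = activation of at least 8% versus controls, or a plate z-score of at least 8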;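 note: Pro5 are CHO cells carrying HIG-tagged alpha-DG that lacks glycosylation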
TROY signal inh = inhibitors of TROY-driven NF-kB signaling, primary screen, Q293 LMP1-TROYcd cells, NF-kB luciferase, uHTS; inhibition, % at 10 µM; Q293 LMP1-TROYcd NF-kB luciferase reporter, 4 h; 360,000 compounds, 0.98% hits;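 active = compounds whose plate-normalised and pattern-corrected inhibition of the luciferase reporter signal at the single screening dose is 50% or more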
Active calls of the source: *; ? = inconclusive; . = no result shown.

SMILES | TWEAK Fn14 block | EBV LMP1 NFkB | LGR2 antag | HSP90 refold inh | aDG glyco act | TROY signal inh
COc1ccccc1C=C1CCc2ccccc2C1=O | 72* | . | 24 | . | 0 | 27
Cc1ccc(C(=O)NNC(=O)Cc2nc3nc(C)cc(C)n3n2)cc1 | -14 | . | 18 | 0 | 0 | 4
C/C=C/c1ccc([C@@H]2[C@@H](CO)N3C(=O)CN(S(=O)(=O)c4ccccc4)C[C@H]23)cc1 | . | . | 4 | . | . | .
COc1ccc(NC(=S)Nc2ccc3nc(C)c(C)nc3c2)cc1 | 34 | 6 | . | 0 | 0 | -29
CCOC(=O)N1CCN(C(=O)C2CCCN(S(=O)(=O)c3cc(C)ccc3OC)C2)CC1 (stereo not drawn) | 13 | -1 | 1 | 2 | 0 | 5
CCCS(=O)(=O)Nc1ccc(Nc2c3ccccc3nc3ccccc23)c(OC)c1 | -40 | 43* | -3 | . | 0 | -27
CCC(=O)N1CCN(c2cc(C)ccc2C)CC1 | 76* | 2 | . | 1 | 0 | -9
COc1cccc(CNc2nc3cc(-c4cccc(C(F)(F)F)c4)sc3c(=O)n2C)c1OC | 38 | . | -3 | . | 0 | 10
COc1ccc(S(=O)(=O)Nc2ccc3c(c2)C(=O)N([C@@H](C)CO)C[C@@H](C)[C@H](CN(C)Cc2ccccc2)O3)cc1 | . | . | 20 | . | . | .
Cc1ccc(-c2nc(=S)c3c(n2Cc2ccco2)CCCC3)cc1 | 33 | -6 | . | 7 | 0 | -7
Cc1ccc(/C=N/Nc2ccc3ccccc3n2)o1 | 86* | 10 | ? | 14 | 4 | 24
COc1cccc(-c2ccc3c(c2)[C@H]2[C@H](CCN2C(=O)C2CCCC2)[C@@H](CO)N3)c1 | . | . | -12 | . | . | .
CCCC(=O)C1=C(O)C(C(=O)OC)C(C)(C)CC1=Nc1ccncc1 (stereo not drawn) | -3 | 77* | . | 0 | 0 | -2
CO[C@@H]1CN(C)C(=O)c2cc(NC(=O)C3CC3)ccc2OC[C@H](C)N(C(=O)Cc2ccccn2)C[C@@H]1C | . | . | 10 | . | . | .
O=[N+]([O-])c1ccc(S(=O)(=O)c2cccc(C(F)(F)F)c2)nc1 | -3 | 76* | . | . | 0 | 62*
COc1cccc2cc(C(=O)C3=C(O)C(=O)N(CCN(C)C)C3c3ccc(Cl)cc3)oc12 (stereo not drawn) | 60* | -4 | 0 | 1 | 0 | -1
CCOc1ccc2nc(SCC(=O)Nc3ccc4c(c3)OCCO4)[nH]c2c1 | -18 | 7 | . | -2 | 0 | 1
O=c1c2cc3c(cc2[nH]c(=S)n1CCN1CCOCC1)OCO3 | -8 | 5 | . | -1 | 0 | 78*
COc1ccc(CC2(CO)CCN(CC3=Cc4cc(Cl)ccc4OC3)CC2)cc1 | 44 | 11 | -2 | -2 | 13* | 35
COCCNC(=O)c1cc2c(c(-c3cccc(C4=CCCCC4)c3)n1)[C@H](CCO)N([S@@](=O)C(C)(C)C)C2 | . | . | -3 | . | . | .
CCOC(=O)c1cc2c(=O)n3ccccc3nc2n(C(C)C)c1=NC(=O)c1c(-c2c(F)cccc2Cl)noc1C | 57* | -41 | -9 | -1 | 0 | -9
CCc1cccc(CC)c1NC(=O)/C(C#N)=C/c1ccccc1C(F)(F)F | 83* | 3 | 41 | -1 | 0 | 42
Nc1ccc(S(=O)(=O)NC2=NCCCCC2)cc1N | 6 | -17 | 27 | 3 | 0 | 8
CSc1nc(N)nc2c1ncn2CC(=O)NCc1ccccc1 | 24 | 88* | -1 | . | 0 | 21
Cc1ccc(-c2ccc([C@H]3[C@@H](CO)N4C(=O)CN(C(=O)c5ccncc5)C[C@H]34)cc2)cc1 | . | . | -5 | . | . | .
SMILES | TWEAK Fn14 block | EBV LMP1 NFkB | LGR2 antag | HSP90 refold inh | aDG glyco act | TROY signal inh
O=c1cc(CSc2ccc(Cl)cc2)nc(-c2ccccn2)[nH]1 | 106* | 17 | -3 | -2 | 0 | -13
CO[C@H]1CN(C)C(=O)c2ccc(NC(=O)Nc3c(C)noc3C)cc2OC[C@H](C)N(CC2CC2)C[C@@H]1C | . | . | 1 | . | . | .
CCOc1ccc(N=Cc2c(C)[nH]n(-c3nc4ccccc4[nH]3)c2=O)cc1 | 31 | 3 | 63* | 3 | 0 | 13
COc1cccc(C#Cc2ccc3c(c2)O[C@H](CN(C)C(=O)c2ccccn2)[C@H](C)CN([C@@H](C)CO)S3(=O)=O)c1 | . | . | 16 | . | . | .
COc1ccc(-c2nc(NC(=O)c3c(C)noc3C)sc2C)cc1 | 25 | 23 | -8 | . | 0 | 13
COc1ccc2cc3cc(C(=O)NCCN4CCN(c5ccccc5F)CC4)oc3nc2c1 | 67* | 21 | . | 1 | 1 | 60*
COc1ccc(C(=S)N2CCCCC2)cc1Br | -13 | 4 | . | 2 | 0 | 3
Cc1ccnc(N/C=C(/NC(=O)c2ccccc2)C(=O)N/N=C\c2ccc(F)cc2)n1 | 101* | 58* | . | 4 | 0 | 80*
O=C(CSc1ncccc1-c1nc2ccccc2[nH]1)N1CCCCC1 | 58* | 9 | 22 | 5 | 1 | 45
OC(COc1ccc2cc(Br)ccc2c1)CN1CCCC1 (stereo not drawn) | 51* | -13 | -28 | 5 | 4.7* | 55*
COc1ccc(C(CC(=O)c2ccc(C)cc2)C(C#N)C#N)cc1OC (stereo not drawn) | 88* | 13 | 53* | -3 | 0 | 20
O=C(C[C@H]1CC[C@@H](NC(=O)C2CCOCC2)[C@H](CO)O1)Nc1nccs1 | . | . | -6 | . | . | .
C=CC[C@@H](CC(=O)N[C@H](CO)Cc1ccccc1)C(=O)N[C@H](COC(=O)[C@@H](CC=C)Cc1ccc(F)cc1)Cc1c[nH]c2ccccc12 | 66* | 32 | 12 | . | 3 | 69*
C[C@H](CO)N1C[C@H](C)[C@H](CN(C)S(=O)(=O)c2ccccc2)Oc2ccc(NS(=O)(=O)c3ccc(F)cc3)cc2C1=O | . | . | 0 | . | . | .
O=C(CN1C(=O)c2ccccc2S1(=O)=O)N1CCN(c2ccccc2F)CC1 | 9 | -3 | . | 1 | 0 | -28
Cc1ccc2c(c1C)-c1c(ccc(C)c1C)C(=O)C2=O | 86* | 0 | 55* | . | 0 | 61*
COc1ccc2[nH]cc(C(=O)CN3CC(C)CC(C)C3)c2c1 (stereo not drawn) | 6 | 0 | 6 | 2 | 0 | 2
CC(C)NC(=O)N(C)C[C@H]1Oc2ccc(NS(=O)(=O)c3cn(C)cn3)cc2C(=O)N([C@H](C)CO)C[C@H]1C | . | . | 21 | . | . | .
CC1=C(C(=O)OCc2ccc3c(c2)OCO3)C(c2ccccc2)NC(=O)N1 (stereo not drawn) | 87* | 69* | 33 | 3 | 0 | 59*
Cc1ccc(/C=N/NC(=O)c2cc3c(ccc4ccccc43)o2)o1 | -14 | 7 | 2 | 3 | 0 | 73*
